# According to PubChem BioAssay AID1468 (National Center for Advancing Translational Sciences (NCATS), 2008):
# Hit rate of the full screen: of about 280,000 compounds, about 1,100 (0.39%) were called active. About 7% were inconclusive and are not listed. Calls come from the whole dose curve; as a rule, active = well fitted inhibition curve with a large enough effect; inconclusive = small, poorly fitted or top-dose-only effect, or effect the other way; inactive = flat fitted curve, though single readings scatter. The entries come from a sample that favours actives as a whole. Where a call stands in place of a potency, no number is given.
# Molecular target: Microtubule-associated protein tau (Homo sapiens) (UniProt P10636)
# Sequence (P10636 561-689 P618L limits assumed): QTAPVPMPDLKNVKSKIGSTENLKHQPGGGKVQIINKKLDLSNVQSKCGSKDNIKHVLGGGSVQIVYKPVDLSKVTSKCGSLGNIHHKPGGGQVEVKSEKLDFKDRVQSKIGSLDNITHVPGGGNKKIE
# Assay: qHTS for Inhibitors of Tau Fibril Formation, Fluorescence Polarization; note: nearly all actives have a fitted effect of over 55% in size
# Conditions: K18 P301L tau heparin fibrillization, Alexa594 FP, 6 h; series mostly up to 57.7 µM
# Procedure, shortened: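 Human K18 P301L fragment (15 uM unlabeled plus 0.24 uM Alexa 594-labeled) in 100 mM sodium acetate pH 7 with compound, aggregation induced by 20 uM heparin for 6 hr at 37 C. ThT (30 uM) added for 1 hr, then Alexa 594 FP read.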
# Potency is the fitted concentration of half-maximal effect.
row,Compound,Potency
1,COc1ccc2c(Sc3ccc(C)cc3)c(C(=O)NC(C)c3ccccc3)[nH]c2c1 (stereo not given),inactive
2,CCCOc1ccc(NC(=O)CC2C(=O)N(c3ccccc3)C(=O)N2Cc2ccco2)cc1 (stereo not given),inactive
3,CN(C)S(=O)(=O)c1cccc(C(=O)Nc2cccnc2)c1,inactive
4,COc1ccc(NC(=O)Cn2c(=O)n(Cc3ccc(C(=O)NCc4ccccc4Cl)cc3)c(=O)c3ccccc32)cc1,25.1 µM (active)
5,O=C(CCCN1C(=O)/C(=C/c2ccccc2)SC1=S)Nc1ccc(O)cc1,inactive
6,COc1ccc(-n2c(SCC(N)=O)nc3c(oc4ccccc43)c2=O)cc1,inactive
7,O=C(Nc1ccc(Br)cc1)c1ccc(Br)c(S(=O)(=O)NCc2ccccc2)c1,12.6 µM (active)
8,COc1ccc(CCNC(=O)c2ccc(-n3c(C)cc4c3CCCC4)cc2)cc1OC,inactive
9,COc1ccc(-c2nn(-c3ccccc3)cc2/C=C\C(=O)Nc2ccc(C(=O)O)cc2)cc1,inactive
10,CCN(CC)S(=O)(=O)c1ccc2c(c1)N(CC(=O)NCC(C)c1ccccc1)C(=O)CO2 (stereo not given),inactive
11,CC(C)c1ccc2oc(-c3cc(NC(=O)c4cccs4)ccc3Cl)nc2c1,12.6 µM (active)
12,CCOc1ccc2nc(Nc3nc4ccc(NC(C)=O)cc4s3)sc2c1,inactive
13,Cc1ccc(-c2nnc(SCC(=O)NCc3ccccc3)nc2-c2ccc(C)cc2)cc1,inactive
14,O=c1[nH]c(=O)c2nc3ccccc3nc2[nH]1,inactive
15,Cc1cccc(NC(=O)c2cccc(C(F)(F)F)c2)c1,inactive
16,CCNS(=O)(=O)c1ccc(NC(=O)Nc2cccc(C(F)(F)F)c2)cc1,25.1 µM (active)
17,COc1cccc(Nc2nc3ccccc3c3nncn23)c1,inactive
18,CCc1cccc(NC(=O)CSc2nccn2C)c1,inactive
19,O=c1[nH]c2ccccc2n2c(-c3ccccc3)nnc12,14.1 µM (active)
20,CCOC(=O)c1cccc(NS(=O)(=O)c2cc(-c3cnc(C)o3)ccc2OC)c1,inactive
21,COc1ccc(OC)c2sc(N3CCN(C(=O)C4COc5ccccc5O4)CC3)nc12 (stereo not given),inactive
22,COc1ccc(Cc2nc3ccc(C(=O)NCc4ccccc4C)cc3o2)cc1,inactive
23,O=C(OCc1cc(=O)n2nc(C3CC3)sc2n1)c1ccccc1Cl,inactive
24,COc1ccc(-c2cc(C(F)(F)F)n3nc(-c4ccccc4)cc3n2)cc1OC,inactive
25,O=C(Cn1ncc2c3ccccc3n(Cc3ccccc3)c2c1=O)NC1CCCCCC1,inactive
26,COc1ccc(OC)c(CNC(=O)Cn2nc(C)c3c(C)n(-c4ccccc4)nc3c2=O)c1,inactive
27,COc1ccc(-c2csc(-c3c(N)c(C(=O)c4ccc(OC)c(OC)c4)n4ccccc34)n2)cc1,inactive
28,COc1ccc(-c2csc(NC3OC(=O)c4ccccc43)n2)cc1 (stereo not given),inactive
29,O=C(Nc1nnc(SCc2ccccc2)s1)c1ccco1,inactive
30,Cc1ccc(-c2nn(-c3ccccc3)cc2C(=O)Nc2cccc(S(=O)(=O)N3CCOCC3)c2)cc1,14.1 µM (active)
